The structures appear in SMILES notation. Inconclusive results are not listed. Entries that show only a call come without a potency. The source made the active and inactive calls. Calls follow the shape of the dose curve; as a rule, active = well fitted cell-killing curve with a large enough effect; inconclusive = small, poorly fitted or top-dose-only effect, or effect the other way; inactive = no such curve, though single readings can be large or run the other way.
Potency is read from the fitted curve at half-maximal effect.

One experiment in a line: Quantitative High-Throughput drug screen in 47 multiple myeloma cell lines against the NCATS MIPE library collection: LP1_DSMZ cell viability assay (AID 1918982). Also: nearly all actives have a fitted effect of over 35% in size. As to conditions: LP1 myeloma viability, CellTiter-Glo ATP luminescence, 48 h; series mostly up to 45.8 µM. The essentials:
(§1)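 MIPE 4.0 approved/investigational drugs; 500 cells/well; 48 h 37 °C humidified 5% CO2; CTG luminescence readout; DMSO = 100%, media = 0% viability.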
(ATP-based viability assays read luminescence as a measure of living cells.)
Regarding `CCCn1c(=O)c2[nH]c(-c3cnn(Cc4cccc(C(F)(F)F)c4)c3)nc2n(CC)c1=O`, the Potency was 10.5 µM (active).
Still for that read-out and setting: the result for `O=C(O)CO.[NH2-].[NH2-].[Pt+2]` reads “inactive”.
For the compound `O=C1CCC[C@@H]2[C@H]3CCC[N+]4([O-])CCC[C@@H](CN12)[C@@H]34` (stereo not given in full), the Potency entry is “inactive”.
On the same count and under the same terms, next, `C[C@@H]1COC(Nc2ccc3ncnc(Nc4ccc(OCc5nccs5)c(Cl)c4)c3c2)=N1`: 26.4 µM (active); `Cc1ccc(S(=O)(=O)Nc2cc(Cl)ccc2C(=O)Nc2nc(-c3ccccc3)cs2)cc1`: 9.35 µM (active).
Regarding `Cc1c(C)n(Cc2ccc(-c3ccccc3C(=O)O)cc2)c2ccc(C(=O)N[C@@H](C)c3ccc([N+](=O)[O-])cc3)cc12`, the Potency entry was “inactive”.
On to `COc1ccc(CC2c3cc(OC)c(OC)cc3CC[N+]2(C)CCC(=O)OCCCCCOC(=O)CC[N+]2(C)CCc3cc(OC)c(OC)cc3C2Cc2ccc(OC)c(OC)c2)cc1OC` (stereo not given), for which the viability (% of control) is 101% [at 5.15 µM] (inactive).
For the compound `Cc1c(Cn2c(C)nc3c(C(=O)O)cc(N4CCOCC4)cc32)cccc1C(F)(F)F`, the Potency entry was “inactive”.
Take `COc1ccc(C=Cc2cc(OC)c(OC)c(OC)c2)cc1O`: the Potency result is “inactive”.
Still for that read-out and setting: next, `O=C(O)[C@H](Cc1c[nH]c2ccccc12)N1C(=O)c2ccccc2C1=O`: “inactive”; `NC(=O)c1cccc2cn(-c3ccc([C@@H]4CCCNC4)cc3)nc12`: “inactive”; `Nc1ccc(C(=O)c2cc3c(ccc4ccccc43)[nH]2)cc1`: 5.26 µM (active).
`COC(=O)C[C@](O)(CCCC(C)(C)O)C(=O)O[C@@H]1C(OC)=C[C@]23CCCN2CCc2cc4c(cc2[C@H]13)OCO4`: the Potency entry was “inactive”.
Same read-out and setting: next, `Cc1nc2ccc(CN(C)c3ccc(C(=O)N[C@@H](CCC(=O)O)C(=O)O)s3)cc2c(=O)[nH]1`: “inactive”.

Another experiment in a line: Quantitative High-Throughput drug screen in 47 multiple myeloma cell lines against the NCATS MIPE library collection: KMS28PE_JCRB cell viability assay (AID 1918983). Also: nearly all actives have a fitted effect of over 35% in size. Conditions: KMS28PE multiple myeloma viability, CellTiter-Glo ATP, 48 h; series mostly up to 45.8 µM. The essentials: as §1
Consider `CCCn1c(=O)c2[nH]c(-c3cnn(Cc4cccc(C(F)(F)F)c4)c3)nc2n(CC)c1=O`, for which the Potency entry is “inactive”.
Still for that read-out and setting: the result for `O=C(C=Cc1cccnc1)NCCCCC1CCN(C(=O)c2ccccc2)CC1` reads 0.132 µM (active); that for `Cc1c(NC(=O)OC[C@@H]2COCCN2)cn2ncnc(Nc3ccc4c(cnn4Cc4cccc(F)c4)c3)c12`, 16.6 µM (active); that for `O=C1CCC[C@@H]2[C@H]3CCC[N+]4([O-])CCC[C@@H](CN12)[C@@H]34` (stereo not given in full), “inactive”.
The same measure, in the same setting: next, `COc1cccc(Nc2c(C(N)=O)cnc3c(C)cc(S(=O)(=O)c4cccc(C(=O)N(C)C)c4)cc23)c1`: “inactive”.
Same read-out and setting: next, `Cc1c(C)n(Cc2ccc(-c3ccccc3C(=O)O)cc2)c2ccc(C(=O)N[C@@H](C)c3ccc([N+](=O)[O-])cc3)cc12`: “inactive”.
Regarding `COc1ccc(CC2c3cc(OC)c(OC)cc3CC[N+]2(C)CCC(=O)OCCCCCOC(=O)CC[N+]2(C)CCc3cc(OC)c(OC)cc3C2Cc2ccc(OC)c(OC)c2)cc1OC` (stereo not given), the viability, % of DMSO control was 105% [at 5.15 µM] (inactive).
As for `Cc1c(Cn2c(C)nc3c(C(=O)O)cc(N4CCOCC4)cc32)cccc1C(F)(F)F`, the Potency entry was “inactive”.
Regarding `Nc1nc(-c2nn(Cc3ccccc3F)c3ncccc23)nc(N)c1N1CCOCC1`, the Potency entry is “inactive”.
The same measure, in the same setting: the result for `CNC(=O)c1ccc(-c2cnc3ncc(Cc4ccc5ncccc5c4)n3n2)cc1F` reads “inactive”; that for `CC(O)C1C(=O)N2C(C(=O)O)=C(SC3CNC(C(=O)N(C)C)C3)C(C)C12` (stereo not given), “inactive”.
Same read-out and setting: next, `Nc1ccc(C(=O)c2cc3c(ccc4ccccc43)[nH]2)cc1`: 9.35 µM (active); `COC(=O)C[C@](O)(CCCC(C)(C)O)C(=O)O[C@@H]1C(OC)=C[C@]23CCCN2CCc2cc4c(cc2[C@H]13)OCO4`: “inactive”; `Cc1nc2ccc(CN(C)c3ccc(C(=O)N[C@@H](CCC(=O)O)C(=O)O)s3)cc2c(=O)[nH]1`: “inactive”.

Another experiment is described as follows: Quantitative High-Throughput drug screen in 47 multiple myeloma cell lines against the NCATS MIPE library collection: L363_DSMZ cell viability assay (AID 1918984). Also: nearly all actives have a fitted effect of over 40% in size. As to conditions: L363 myeloma viability, CellTiter-Glo ATP luminescence, 48 h; series mostly up to 45.8 µM. In short, it runs like this: as §1
For the compound `C[C@@H]1COC(Nc2ccc3ncnc(Nc4ccc(OCc5nccs5)c(Cl)c4)c3c2)=N1`, the Potency is 9.35 µM (active).
Same read-out and setting: next, `COc1cc(Nc2ncc(F)c(Nc3ccc4c(n3)N(COP(=O)(O)O)C(=O)C(C)(C)O4)n2)cc(OC)c1OC`: 2.35 µM (active); `CN(C1CCc2c(c3ccccc3n2CC(=O)O)C1)S(=O)(=O)c1ccc(F)cc1` (stereo not given): 1.48 µM (active); `C[C@]12CC[C@H](O)CC1=CCC1C2CC[C@]2(C)C(n3cnc4ccccc43)=CCC12` (stereo not given in full): “inactive”.
Still for that read-out and setting: the result for `COc1cc(C(C)C)c2c(c1)S(=O)(=O)N(COc1cc(=O)n3cccc(OCCN4CCCCC4)c3n1)C2=O` reads 18.7 µM (active).
Still for that read-out and setting: next, `CC(C)(C)c1cc(NC(=O)Nc2ccc(-c3cn4c(n3)sc3cc(OCCN5CCOCC5)ccc34)cc2)no1`: “inactive”.
With `Cc1cnc(-c2cnc(NCCNc3ccc(C#N)cn3)nc2-c2ccc(Cl)cc2Cl)[nH]1`, the Potency result was “inactive”.
With `Cc1c(C)n(Cc2ccc(-c3ccccc3C(=O)O)cc2)c2ccc(C(=O)N[C@@H](C)c3ccc([N+](=O)[O-])cc3)cc12`, the Potency was 0.0935 µM (active).
Same read-out and setting: next, `Nc1cccc(-c2cc3c(Oc4cccc(O)c4)ncnc3[nH]2)c1`: “inactive”.
Same read-out and setting: the result for `COc1ccc(C=Cc2cc(OC)c(OC)c(OC)c2)cc1O` reads “inactive”.
Still for that read-out and setting: next, `CNC(=O)c1ccc(-c2cnc3ncc(Cc4ccc5ncccc5c4)n3n2)cc1F`: “inactive”; `Cc1nc2ccc(CN(C)c3ccc(C(=O)N[C@@H](CCC(=O)O)C(=O)O)s3)cc2c(=O)[nH]1`: 1.48 µM (active).

The values above are taken from PubChem BioAssay (NCATS).
